Compound activity as filed in PubChem BioAssay.
HTR5A inv ag – HTR5A inverse agonists in luminescence cell assay, primary screen, counter-screen for OPRM1-OPRD1 heterodimer inverse agonist project, full-deck HTS. 5-hydroxytryptamine receptor 5A (Homo sapiens), P47898. HTR5A cell line, inverse agonism. inhibition, % at 9.3 µM. 340,000 tested, 0.083% active. AID 504634, 2011; in the data active = inhibition mostly above about 23%, no sharp cut-off; inactive = mostly below about 18%;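 note: 0% = cells with DMSO and 100% = no-cell wells with DMSO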
Target sequence (P47898 whole entry, looked up): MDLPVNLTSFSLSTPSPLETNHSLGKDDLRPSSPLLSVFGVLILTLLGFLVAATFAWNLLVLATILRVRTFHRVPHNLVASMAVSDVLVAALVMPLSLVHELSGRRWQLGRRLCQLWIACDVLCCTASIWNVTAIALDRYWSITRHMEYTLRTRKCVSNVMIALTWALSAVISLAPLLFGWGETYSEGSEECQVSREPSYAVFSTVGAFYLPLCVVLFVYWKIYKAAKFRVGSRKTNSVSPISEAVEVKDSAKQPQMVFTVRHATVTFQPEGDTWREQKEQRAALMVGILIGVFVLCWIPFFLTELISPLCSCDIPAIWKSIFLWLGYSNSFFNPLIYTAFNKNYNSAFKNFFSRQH
HTR5A ag – HTR5A agonists in luminescence cell assay, primary screen, counter-screen for OPRM1-OPRD1 heterodimer agonist project, full-deck HTS. cell-based. activation, % at 9.3 µM. AID 504692, 2011. 340,000 tested, 0.61% active; in the data active = activation mostly above about 9.5%, no sharp cut-off; inactive = mostly below about 7.6%;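 note: 0% = cells with vehicle only and 100% = reference agonist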
MOR-DOR ag-1 – agonists of OPRM1-OPRD1 heterodimerization, primary screen, cell-based, luminescence | activation, % at 9.3 µM | cells | 340,000 tested, 0.3% active | Mu-type opioid receptor (Homo sapiens) + Delta-type opioid receptor (Homo sapiens), …; in the data active = activation above about 18%;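 note: 0% = vehicle-treated cells and 100% = reference agonist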
MOR-DOR inv ag-1 – inverse agonists of MOR-DOR heterodimerization, primary screen, cell-based, luminescence; cell-based MOR-DOR heterodimer luminescence, inverse agonism; AID 504357, 2011; 340,000 tested, 0.21% active; inhibition, % at 9.3 µM; in the data active = inhibition above about 22%, passing the limit was not always enough;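 note: 0% = cells with DMSO and 100% = wells without cells with DMSO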
MOR-DOR inv conf – inverse agonists of MOR-DOR heterodimerization, confirmation, cell-based, luminescence. inhibition, % at 9.3 µM. 580 tested, 20% active. shares compounds with MOR-DOR inv ag-1. cells expressing OPRM1/OPRD1 heterodimer; in the data active = inhibition above about 32%;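 note: 0% = cells with DMSO and 100% = wells lacking cells with DMSO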
HTR5A inv ctr2 – HTR5A inverse agonists, counter-screen for OPRM1-OPRD1 inverse agonist project, cell-based, luminescence; shares compounds with MOR-DOR inv ag-1; HTR5A-expressing cells, inverse agonism; inhibition, % at 9.3 µM; 580 tested, under 10 active; AID 504914, 2011;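 note: 0% = cells with DMSO and 100% = no-cell wells with DMSO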
MOR-DOR inv ag-2 – inverse agonists of MOR-DOR heterodimerization, counter-screen for HTR5A inverse agonist project, cell-based, luminescence | shares compounds with HTR5A inv ag | U2OS counter-screen cells, complementation luminescence | inhibition, % at 9.3 µM | 190 tested, under 10 active | AID 504912, 2011;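 note: 0% = cells with DMSO and 100% = wells without cells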
HTR5A inv confrm – HTR5A inverse agonists, retest of hits, confirmation, cell-based, luminescence; HTR5A-expressing cells, inverse agonism; AID 504916, 2011; shares compounds with HTR5A inv ag; inhibition, % at 9.3 µM; 190 tested, under 10 active;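 note: 0% = cells with DMSO and 100% = no cells with DMSO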
MOR-DOR ag-2 – OPRM1-OPRD1 heterodimerization promoters, counter-screen for HTR5A agonist project, cell-based, luminescence. activation, % at 9.3 µM. AID 504913, 2011. U2OS counter-screen cells, complementation luminescence, 3 h. shares compounds with HTR5A ag. 800 tested, 13% active; in the data active = activation above about 18%
HTR5A ag confirm – HTR5A agonists, retest of hits, confirmation, cell-based, luminescence. shares compounds with HTR5A ag. HTR5A agonist cell assay. activation, % at 9.3 µM. 800 tested, 17% active; in the data active = activation above about 17%;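 note: 0% = cells with vehicle only and 100% = full reference agonist response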
* marks the source's active call; other numbers are inactive results; x = not tested or not shown. An excerpt weighted towards active compounds, which were near 1.1% of everything screened. Unless noted, the rule behind the calls is not given here.

SMILES	HTR5A inv ag	HTR5A ag	MOR-DOR ag-1	MOR-DOR inv ag-1	MOR-DOR ag-2	HTR5A ag confirm	others
CC(C)(C)C1(CCO)C(=O)NC(=S)NC1=O	-15.0	3.8	0.4	-2.0	x	x
NCCc1c[nH]c2ccc(OCc3ccccc3)cc12	-85.8	33.1*	0.1	-0.4	-0.3	1.3
CCCCC/C(=N/O)c1c(C)[nH]c2ccccc12	-40.2	15.5*	6.4	-31.6	4.4	2.3
CCCN(CCC)C1CCc2cccc(O)c2C1 (stereo unspecified)	-146.4	45.9*	-1.8	10.1	0.6	55.7*
ON1C2CCCCC2N(O)C1c1ccccc1 (stereo unspecified)	15.3	3.1	-7.8	44.7*	x	x	MOR-DOR inv conf=-37.4;HTR5A inv ctr2=-20.9
Cc1[nH]nc2ccc(-c3cncc(OC[C@@H](N)Cc4c[nH]c5ccccc45)c3)cc12	-37.1	14.6	17.1	-93.8	x	x
CC1CN1P(=O)(Oc1ccccc1)N1CC1C (stereo unspecified)	-0.6	0.2	-1.2	5.9	x	x
Nc1cc(Cl)c2nonc2c1[N+](=O)[O-]	-0.2	-8.5	-7.8	40.2*	x	x	MOR-DOR inv conf=11.2;HTR5A inv ctr2=10.6
NCCc1c[nH]c2ccc(C(N)=O)cc12	-215.7	96.2*	-2.0	11.0	-0.3	83.3*
CC(=O)c1cccc(OCC(=O)N2CCN(CC(=O)Nc3cccc(F)c3)CC2)c1	3.9	-1.5	-3.4	13.5	x	x
CCC(=NCCc1c[nH]c2ccccc12)c1c(O)n(C)c(=O)n(C)c1=O	-124.1	40.5*	1.4	-7.4	1.4	1.2
c1ccc(CNCCc2c[nH]c3ccccc23)cc1	-18.6	11.5	0.8	-4.0	x	x
CCCN1CC[C@@H]2c3cc(O)ccc3CC[C@@H]21	-19.8	6.2	0.9	-5.0	x	x
COc1nc2ccccc2nc1N1CCN(C)CC1	-79.0	20.3*	-1.2	6.9	3.9	6.3
CCN(CC)c1ccc(N=Cc2c(O)n(-c3ccccc3C)c(=O)[nH]c2=O)cc1	-25.9	17.8*	3.3	-18.3	12.9	4.8
Cc1[nH]c2ccccc2c1CN1CCCCC1	-7.4	1.9	-2.4	11.7	x	x
CCCN(CCC)C1CCc2ccc(O)cc2C1 (stereo unspecified)	-139.4	35.2*	1.7	-9.3	30.8*	0.8
CCCCn1c(NC(=O)c2ccco2)c(C(=O)OCC)c2nc3ccccc3nc21	2.3	-1.3	-7.9	44.8*	x	x	MOR-DOR inv conf=-13.5;HTR5A inv ctr2=-11.7
CC(N)Cc1c[nH]c2ccc(Cl)cc12 (stereo unspecified)	-41.7	2.5	-2.2	11.6	x	x
COc1ccc2[nH]cc(CCN=C(N)N)c2c1	-15.0	5.8	-0.1	0.3	x	x
COc1ccc2c(CCN)c[nH]c2c1	-190.1	31.6*	-0.8	4.8	-1.2	-0.9
CCOP(=O)(Nc1ccc2c(c1)C(=NNC(N)=S)c1ccccc1-2)OCC	-3.0	0.8	-3.4	16.4	x	x
CC(=O)C1C(N2CC2)CC2C3CC=C4CC(O)CCC4(C)C3CCC21C (stereo unspecified)	1.6	-0.5	-0.7	3.8	x	x
Cc1cccc(CCNCc2cc3cc(C)cc(C)c3[nH]c2=O)c1	-13.1	3.5	-3.0	13.8	x	x
CC1C(c2ccccc2)OC(=O)N1C (stereo unspecified)	9.8	-2.5	-4.1	20.1	x	x
SMILES	HTR5A inv ag	HTR5A ag	MOR-DOR ag-1	MOR-DOR inv ag-1	MOR-DOR ag-2	HTR5A ag confirm	others
CCCC1(CC(C)C)C(=O)NC(=S)NC1=O	7.2	-1.9	-2.1	9.3	x	x
CCOc1ccc2nc(N=Nc3c(O)[nH]c(=S)[nH]c3=O)sc2c1	37.6	-0.8	-6.6	32.2*	x	x	MOR-DOR inv conf=7.1;HTR5A inv ctr2=4.8
C[C@]12CCC3C(CC[C@H]4C[C@H](O)[C@H](O)C[C@]34C)C1CC[C@@H]2O (stereo partly specified)	-6.4	1.6	-1.7	8.5	x	x
CCC1C(c2ccccc2)NC(c2ccccc2)CC1(O)c1ccc(F)cc1 (stereo unspecified)	-43.7	16.8*	8.1	-39.8	8.9	1.3
CCC(=NCCc1c[nH]c2ccccc12)c1c(O)n(-c2ccc(C)cc2)c(=O)[nH]c1=O	-113.3	18.6*	-0.4	1.9	-0.2	-8.1
CCCCn1c(NS(=O)(=O)c2ccc(C)cc2)c(C(=O)OCC)c2nc3ccccc3nc21	4.2	1.6	-4.0	21.6	x	x
CN(C)c1ccc(/C=C/c2cc[n+](C)c3ccccc23)cc1	38.2*	-9.8	-5.4	27.9	x	x	MOR-DOR inv ag-2=-485.1;HTR5A inv confrm=-16.1
CC(=NCCc1c[nH]c2ccccc12)c1c(O)n(Cc2ccccc2)c(=O)[nH]c1=O	-82.1	8.4	-0.7	3.6	x	x
Fc1ccccc1CNCCc1c[nH]c2ccccc12	-88.5	25.1*	-2.1	9.5	2.4	39.2*
O=[N+]([O-])c1[nH]cnc1Br	-12.7	3.2	-0.9	4.6	x	x
C[C@H]1CCC/C=C/[C@@H]2C[C@H](O)C[C@H]2[C@H](O)/C=C/C(=O)O1	0.2	-2.1	-6.0	32.9*	x	x	MOR-DOR inv conf=-11.1;HTR5A inv ctr2=-3.8
COc1ccc2[nH]cc(CCN(C)C)c2c1	x	x	-1.4	7.5	x	x
COc1ccc(CNC(=O)/C=C/c2ccc3[nH]cc(CCN(C)C)c3c2)cc1	-62.5	5.0	0.4	-2.3	x	x
CC(=O)OC1C(=O)OCC23CCC4(C)OC4C2OC2CC(OC(=O)C=CC=CC(=O)OCCC1C)C3(C)C21CO1 (stereo unspecified)	12.2	-3.2	-2.7	11.7	x	x
CCCCOCCCn1c(N)c(C(=O)OCCOC)c2nc3ccccc3nc21	-1.8	1.1	-7.2	33.0*	x	x	MOR-DOR inv conf=-8.5;HTR5A inv ctr2=-5.0
